Compound activity as filed in PubChem.
LDHA inh: LDHA (human) enzyme inhibition; P00338; purified LDHA, NADH/diaphorase-resazurin fluorescence; active compounds read low; activity change, % (values are at about 110 or 230 µM); 0.15% of 480,000 active; in the data active = activity change below about -30%; inconclusive = mostly about -25% to -30%;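 note: plate controls were DMSO wells for no effect and wells without enzyme for full effect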
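Enzyme activity of human lactate dehydrogenase 5 (2 nM; 0.06 mM NADH, 0.2 mM pyruvate, 5 min, RT) is measured via a resazurin/diaphorase fluorescence readout of residual NADH.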
TDP1 cell noCPT: qHTS for Inhibitors of human tyrosyl-DNA phosphodiesterase 1 (TDP1): qHTS in cells in absence of CPT. DT40 Tdp1-/- hTDP1 cells, no CPT, ATP luminescence, 48 h. Potency, µM (series often up to 46.2 µM), for the others: at the highest dose activity change, negative = growth inhibition, actives largely listed as inhibitors. 15% of 420,000 active. AID 686978, 2013; note: potency is the fitted concentration of half-maximal effect; nearly all actives have a fitted effect of over 55% in size
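Growth kinetics read by CellTiter-Glo luminescence after ≥48 hr at 37 °C. Cells: DT40 Tdp1-/- stably carrying human TDP1, 400 per well, compound exposure in the absence of CPT (DMSO vehicle).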
DT40 TDP1 CPT: growth inhibition of DT40 Tdp1-/-;hTDP1 cells with camptothecin (screen for TDP1 inhibitors). AID 686979. chicken DT40 Tdp1-/-;hTDP1 cells + 20 nM CPT, ATP luminescence, 48 h. Potency, µM (titrated, usually from 46.2 µM), without a hit: at the highest dose activity change, negative = growth inhibition, actives largely listed as inhibitors. 12% of 420,000 active; note: potency is the fitted concentration of half-maximal effect; nearly all actives have a fitted effect of over 55% in size
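Cell growth measured by CellTiter-Glo luminescence after a minimum 48 h, 37 C compound exposure with 20 nM CPT in Tdp1-knockout DT40 cells stably expressing hTDP1, seeded 400/well; qHTS titration format.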
RORg inh: blocks mouse ROR gamma transcriptional activity; P51450; Drosophila S2 Gal4-RORgamma UAS-luciferase reporter, 20 h; Potency, µM (doses to about 53.6 µM), inactives show at the top dose activity change, negative = inhibition, usual class: inhibitors; 5.4% of 310,000 active; AID 2551; note: potency is the fitted concentration of half-maximal effect; nearly all actives have a fitted effect of over 60% in size
Target sequence (P51450 whole entry, looked up, the tested form may be a part): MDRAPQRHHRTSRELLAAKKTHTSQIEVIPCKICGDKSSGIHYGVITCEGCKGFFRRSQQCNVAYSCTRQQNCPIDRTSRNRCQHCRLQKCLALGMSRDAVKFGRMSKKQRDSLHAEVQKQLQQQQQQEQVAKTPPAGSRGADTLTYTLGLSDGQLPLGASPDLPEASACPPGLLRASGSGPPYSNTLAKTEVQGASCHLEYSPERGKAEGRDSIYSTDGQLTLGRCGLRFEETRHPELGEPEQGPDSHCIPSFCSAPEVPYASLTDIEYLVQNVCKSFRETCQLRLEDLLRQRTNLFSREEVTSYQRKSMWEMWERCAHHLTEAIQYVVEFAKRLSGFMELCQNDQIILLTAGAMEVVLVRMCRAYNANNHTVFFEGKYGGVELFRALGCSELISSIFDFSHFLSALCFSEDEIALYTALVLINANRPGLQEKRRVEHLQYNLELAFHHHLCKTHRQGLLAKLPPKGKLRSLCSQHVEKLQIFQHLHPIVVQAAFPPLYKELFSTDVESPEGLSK
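A Gal4/UAS one-hybrid system in insect cells: metallothionein-promoter Gal4–ROR gamma fusion plus Photinus luciferase reporter. Copper sulfate 700 uM final, 20 hr ambient incubation, luminescent detection after 10 min with reagent.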
VP16 counter: inhibits Gal4-VP16 luciferase reporter, ROR gamma counter-screen; 3.5% of 310,000 active; AID 2546; Drosophila S2 Gal4-VP16 UAS-luciferase, luminescence, 20 h; Potency, µM (series often up to 53.6 µM), inactives show at the highest dose activity, negative = inhibition, actives largely listed as inhibitors;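 note: Gal4-VP16 expression switched on by copper sulfate through the metallothionein promoter; potency is the fitted concentration of half-maximal effect; nearly all actives have a fitted effect of over 50% in size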
IL1B secr inh: inhibitors of inflammasome signaling (IL-1 beta secretion). activity change, % at 57.5 µM. THP-1 LPS/ATP IL-1B secretion, AlphaLISA, 16 h; active compounds read low. 4.7% of 360,000 active; in the data active = activity change below about -50%; inconclusive = mostly about -30% to -49%
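THP-1 cells pretreated 1 hr with compounds (up to 57.5 uM final), then stimulated with LPS (250 ng/mL final) plus ATP (1.25 mM final); secreted IL-1B measured by AlphaLISA after 16 hr, decreased signal indicating inhibition.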
Starred values were filed as active, the others as inactive; ? = inconclusive; . = not tested or not shown; [ ] = another dose, or the depositor's remark. An excerpt weighted towards active compounds, which were near 18% of everything screened. Unless noted, calls come from the whole dose curve; as a rule, active = well fitted curve in the direction sought with a large enough effect; inconclusive = small, poorly fitted or top-dose-only effect, or another doubt; inactive = no such curve, though single readings can be large; an effect the other way counts as inactive or inconclusive. Unless noted, % is set by controls: 0 for no effect and ±100 for the full control effect.

SMILES	LDHA inh	TDP1 cell noCPT	DT40 TDP1 CPT	RORg inh	VP16 counter	IL1B secr inh
Cn1c(=O)c2c(nc(NCc3ccco3)n2Cc2ccc(Cl)cc2Cl)n(C)c1=O	0	10µM*	12µM*	?	6.3µM*	34
CC(C(=O)Nc1ccc(F)cc1)n1cnc2c1c(=O)n(C)c(=O)n2C (stereo unspecified)	4	.	.	.	.	.
N#Cc1ccccc1NC(=O)CSc1nnc(-c2ccccc2)n1-c1ccccc1	0	?	23µM*	9%	19%	26
O=[N+]([O-])c1cc(S(=O)(=O)Nc2ccccc2)ccc1N/N=C/c1sc(Nc2ccccc2)nc1Cl	-8	.	.	.	.	.
Cc1ccc(C(=O)Nc2ccc(Cl)c(C(F)(F)F)c2)cc1Cl	4	.	.	.	.	.
Clc1ccc2c(N/N=C/c3ccccc3)ccnc2c1	0	.	.	.	.	.
C[C@H](NC(=O)c1nc[nH]c1C(=O)N[C@@H](CCCCNC(=O)OC(C)(C)C)C(=O)OC(C)(C)C)C(=O)OCc1ccccc1	4	?	?	-20%	?	1
COC(=O)[C@]12CCCCC=C1N(Cc1ccc(Cl)cc1Cl)C(=O)[C@H](CC(=O)NCC1CCCCC1)C2	-3	18µM*	?	.	.	0
COc1ccc(S(=O)(=O)Nc2ccc(NC(C)=O)cc2)cc1[N+](=O)[O-]	-5	-12%	13%	13%	7%	6
CCc1ccc(C(=O)CCC2CCCCC2=O)cc1 (stereo unspecified)	0	16µM*	?	-2%	-15%	-4
O=C(COC(=O)c1ccc(O)cc1O)c1ccc2c(c1)OCO2	3	-10%	-1%	7.1µM*	?	19
CCc1ccc(NC(=O)Cc2nc(-c3[nH]c(C)c(C(=O)OC)c3C)cs2)cc1	-9	.	.	.	.	.
Cc1nc2cc(F)ccc2cc1C(=O)N(Cc1cccnc1)C(C)C	-5	.	.	.	.	.
CN1CCN(C2=Cc3cc(Cl)ccc3Sc3cc(F)ccc32)CC1	1	29µM*	?	-11%	0%	-100*
Cc1ccc(Cl)cc1N1CCN(C(=O)c2ccc(C)c(-n3c(C)nc4cccnc43)c2)CC1	1	5.2µM*	7.3µM*	.	.	.
Cc1c2c(=O)n(-c3ccc(F)cc3)[nH]c2cc(=O)n1Cc1ccccc1	-3	.	.	.	.	.
CCC1C(=O)CC(c2ccc([N+](=O)[O-])cc2)NC1c1ccc([N+](=O)[O-])cc1 (stereo unspecified)	0	?	?	?	-3%	-100*
CCOC(=O)c1c(C)[nH]c(C(=O)OCC(O)=C(C#N)c2nc3ccccc3[nH]2)c1C	-13	?	?	.	.	38
Cc1ccc(Cl)cc1N(C)C(=O)c1cc2ccc3cccnc3c2[nH]1	6	8.2µM*	6.5µM*	.	.	.
Cc1ccccc1Oc1cc(-n2ncc(Cl)c(Cl)c2=O)ncn1	-8	0.41µM*	0.65µM*	1.1µM*	3.2µM*	-106*
CN1/C(=C\C(=O)Nc2ccc(Cl)cc2)C(C)(C)c2ccccc21	-1	?	?	?	?	-58*
Cc1ccc(CC(=O)Nc2nccs2)cc1C	-1	2%	-4%	?	2.5µM*	-1
COc1cccc(CN2CCc3ccccc3C2)c1OC	5	.	.	.	.	.
CCN(CC)S(=O)(=O)c1cccc(C(=O)N2CCCCC2)c1	-2	?	-23%	-9%	12%	3
O=[N+]([O-])c1cc(/C=N\Nc2nc(-c3ccccc3)cs2)ccc1O	-8	18µM*	15µM*	?	-3%	-15
SMILES	LDHA inh	TDP1 cell noCPT	DT40 TDP1 CPT	RORg inh	VP16 counter	IL1B secr inh
COc1ccc(OC)c(NC(=O)C2(C)CCN2C(=O)CCC2CCCC2)c1 (stereo unspecified)	2	?	16µM*	.	.	-4
CCOC(=O)CC(=O)CSc1nc2ccc(C)cc2cc1C#N	1	0.73µM*	1.2µM*	?	11%	6
CCOc1ccc(Nc2cc(C(=O)NCc3ccccc3Cl)c3ccccc3n2)cc1	-12	?	10µM*	.	.	.
Cc1cc(C)c(NC(=O)CNC(=O)c2cc3ccc(F)cc3nc2C)c(C)c1	13	.	.	.	.	.
CN(Cc1ccccc1Cl)C(=O)c1ccccc1O	1	.	.	.	.	.
CCCCOc1ccc(C(=O)N/C(=C\c2cccc([N+](=O)[O-])c2)C(=O)OCCC)cc1	-5	-5%	0%	13%	3%	-8
CCc1ccc(NC(=O)NCC2CCN(Cc3cccc(Cl)c3)CC2)cc1	-4	13µM*	?	-29%	4%	-17
Cc1cccc(-n2cc(CNCCN3CCOC3=O)c(-c3cccc(F)c3)n2)c1	-6	21µM*	?	9%	-1%	-57*
N#Cc1cccc(CSc2nnc(-c3c[nH]c4ccccc34)o2)c1	-10	.	.	.	.	.
CN(C)S(=O)(=O)c1ccc(NC(=O)N2CCN(c3cccc(C(F)(F)F)c3)CC2)cc1	3	2.6µM*	3.7µM*	?	10µM*	-4
Cc1cc(C)[n+]2[nH]c(N)c(N=Nc3ccccc3)c2n1	-4	16µM*	?	-34%	-2%	-29
CN(C(=O)Cc1c[nH]c2ccccc12)C(C(=O)Nc1ccc2c(c1)OCO2)c1ccccc1 (stereo unspecified)	-2	?	-27%	17%	7%	-67*
COc1ccccc1CNc1nc(Nc2cccc(-c3cnco3)c2)c2sccc2n1	-10	21µM*	18µM*	.	.	.
CCCCn1c(=O)[nH]c(=O)c2c1nc(COC(=O)/C=C/c1ccc(OC)c(OC)c1)n2CC	2	.	.	.	.	.
CC(=NCCCn1ccnc1)c1c(-c2ccccc2)[nH]n(-c2nc3ccccc3s2)c1=O	-11	?	?	12%	11%	-2
N#Cc1ccc(Nc2nc(-c3ccccc3)c(C(=O)c3ccccc3)s2)cc1	-3	23µM*	18µM*	.	.	-52*
Cc1ccc(Cl)cc1-n1ncc2c(Nc3cccc4c3CCCC4)ncnc21	24	.	.	.	.	.
c1cc(Nc2ncnc3sc4c(c23)CCC4)ccn1	-11	?	?	-1%	10%	-6
CCOC(=O)c1c(C)n(-c2ccccc2)c2ccc(OC(=O)c3cccc(Cl)c3)cc12	-5	26µM*	?	.	.	.
COc1ccc(Cl)cc1-n1c(/C=C/c2cccc3ccccc23)nc2ccccc2c1=O	-11	?	?	.	.	.
CCOC(=O)c1sc2ccc(S(=O)(=O)N3CCOCC3)cc2c1N	4	-25%	?	?	-6%	-9
Cc1ccc(NC(=O)CCCOc2ccccc2)cc1S(=O)(=O)N1CCOCC1	-1	?	?	.	.	10
